Source: PubChem
AmpC detergent – qHTS Inhibitors of AmpC Beta-Lactamase (assay with detergent); AmpC hydrolysis of nitrocefin, absorbance 480 nm, 0.01% Triton; Potency, µM (titrated, usually from 114 µM), inactives show at the highest dose activity change, negative = inhibition, hits mostly inhibitors; hit rate 0.041% among 370,000;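 further: 0% = no-compound wells and -100% = no-enzyme wells; nearly all actives have a fitted effect of over 25% in size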
Target sequence (P00811 whole entry, looked up): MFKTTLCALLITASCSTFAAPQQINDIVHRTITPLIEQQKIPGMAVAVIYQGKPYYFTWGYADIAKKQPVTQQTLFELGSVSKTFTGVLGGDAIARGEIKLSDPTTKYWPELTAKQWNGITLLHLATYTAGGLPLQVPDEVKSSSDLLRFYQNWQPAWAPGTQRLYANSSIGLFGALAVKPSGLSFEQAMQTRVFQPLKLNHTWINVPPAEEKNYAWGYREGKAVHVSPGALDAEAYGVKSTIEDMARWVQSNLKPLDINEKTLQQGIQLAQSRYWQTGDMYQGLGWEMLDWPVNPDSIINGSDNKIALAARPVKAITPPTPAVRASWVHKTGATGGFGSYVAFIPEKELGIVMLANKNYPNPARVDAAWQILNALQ
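20 mM phosphate pH 7.0 + 0.01% (detergent screen) or 0.0001% Triton X-100; 5.3 nM AmpC reagent; cpd preinc 15 min RT; nitrocefin (800 uM stock) to start; A480 q20 s × 4 min; Activity was normalised to no-enzyme and no-compound control wells.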
AMA1 RON2 block – qHTS for Inhibitors of AMA1-RON; Towards Development of Antimalarial Drug Lead: Primary Screen. AID 720542, 2013. hit rate 0.2% among 360,000. AlphaScreen AMA1-biotinylated RON2 peptide binding. Potency, µM (series often up to 58.2 µM), for the others: at the highest dose activity change, negative = inhibition, most hits filed as inhibitors. Plasmodium falciparum AMA1 (3D7) - RON2 peptide interaction;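 further: 0% = vehicle wells and -100% = peptide control; nearly all actives have a fitted effect of over 45% in size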
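AMA1 (3D7) with his tag at 25 nM final met compounds first, then biotinylated RON2 peptide at 25 nM; detection used donor plus acceptor beads, 10 µg/mL apiece, read by AlphaScreen after 30 min at room temperature.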
Sm TGR block – qHTS Assay for the Inhibitors of Schistosoma Mansoni Peroxiredoxins. AID 485364, 2010. purified TGR, DTNB reduction, TNB absorbance 405 nm. hit rate 3% among 360,000. Schistosoma mansoni thioredoxin glutathione reductase (TGR), Q962Y6. Potency, µM (doses to about 114 µM), for inactives: at the top dose activity change, negative = inhibition, hits mostly inhibitors; further: nearly all actives have a fitted effect of over 60% in size
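TGR 20 nM + NADPH 100 uM (dispensed conc.), cpd preinc 15 min RT; start with NADPH (500 uM addition) then DTNB (15 mM addition). Kinetic TNB absorbance, 405 nm filter. Four-parameter Hill fit across titration.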
AmpC no deterg – qHTS Inhibitors of AmpC Beta-Lactamase (assay without detergent). AmpC nitrocefin hydrolysis, absorbance 480 nm, 0.0001% Triton. hit rate 0.52% among 330,000. Potency, µM (top dose mostly 57.1 µM), for the others: at the top dose activity change, negative = inhibition, most hits filed as inhibitors. AID 485341, 2010;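 further: plate controls were no compound for no effect and no enzyme for full effect; nearly all actives have a fitted effect of over 20% in size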
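20 mM phosphate pH 7.0 + 0.01% (detergent screen) or 0.0001% Triton X-100; 5.3 nM AmpC reagent; cpd preinc 15 min RT; nitrocefin (800 uM stock) to start; A480 q20 s × 4 min; Activity was normalised to no-enzyme and no-compound control wells.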
RE007 growth inh – qHTS Assay for Inhibitors of the HIV-1 protein Vpr; S. pombe RE007 Vpr strain, BacTiter-Glo ATP luminescence, 24 h; Potency, µM (highest dose often 92.2 µM), for the others: at the highest dose activity change, negative = less growth, usual class: inhibitors; hit rate 0.21% among 360,000; AID 651644, 2012; active means well fitted falling curve with a large enough effect; inconclusive means small, poorly fitted or top-dose-only effect; inactive means no such curve, though single readings can be large or run the other way; further: nearly all actives have a fitted effect of over 50% in size
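Fission yeast RE007 carrying one integrated HIV-1 vpr copy, seeded at OD 0.01 in PMG+AL medium with 23 nL pinned compound. Grown 24 h at 30 degrees; viability read by BacTiter-Glo luminescence after 5 min.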
* = called active by the depositor; ? = inconclusive; · = no result given; [ ] = remark or other dose. Rows were chosen to be rich in hits. Some 3.2% of all compounds tested hit in one or more screens of this group. Unless noted, the call rests on the fitted dose curve; in most records, active means well fitted curve in the direction sought with a large enough effect; inconclusive means small, poorly fitted or top-dose-only effect, or another doubt; inactive means no such curve, though single readings can be large; an effect the other way counts as inactive or inconclusive. Unless noted, on the % scale 0 is the no-effect control and ±100 the full control effect; potency means the concentration at half of the fitted maximal effect.

SMILES	AmpC detergent	AMA1 RON2 block	Sm TGR block	AmpC no deterg	RE007 growth inh
CCCCc1nn2c(=O)cc(COC(=O)c3ccc(NC(=O)c4cccc(OC)c4)cc3)nc2s1	?	·	-5%	·	·
COCC(=O)N(CCc1ccccc1)Cc1cc2cc(C)ccc2nc1Cl	?	-1%	40µM*	91%	20%
Cc1ccc(-c2nnn(CC(=O)N(CC(=O)NCCC(C)C)c3ccc(F)cc3)n2)cc1	11%	·	2%	·	·
CCOc1ccc(NC(=O)CC2C(=O)OCCN2CC)cc1 (stereo not given)	-2%	·	11µM*	·	·
O=C(Nc1ccc2oc(-c3ccccc3F)nc2c1)c1ccc2c(c1)OCCO2	3%	8.4µM*	5%	5%	16%
Cc1ccc(Cl)cc1NC(=O)Cn1c(=O)n(C(C)C)c(=O)c2oc3ccccc3c21	-4%	·	-3%	·	·
Cn1c(Cc2csc(N)n2)nnc1SCC(=O)NC1CCCCC1	?	11%	40µM*	-5%	24%
COc1ccc(C2=CC(c3c(C)nn(-c4ccccc4)c3Cl)n3nnnc3N2)cc1OC (stereo not given)	-13%	-9%	18µM*	3%	18%
Cc1ccc(OCCCCn2c(CCNC(=O)C(C)(C)C)nc3ccccc32)cc1	0%	·	-2%	·	·
COc1ccccc1C1C=C(c2ccc(C)cc2)Nc2nnnn21 (stereo not given)	-11%	-17%	-3%	-19%	0%
Cc1cccc(OCC(=O)NN2C(=O)C3C4C=CC(O4)C3C2=O)c1 (stereo not given)	4%	-4%	·	-11%	3%
O=C(O)CCc1ccc(-c2ccc(Cl)cc2)n1Cc1ccco1	?	-5%	40µM*	-19%	-2%
Cc1cc(C)cc(NS(=O)(=O)c2ccc3c(c2)OCC(C(=O)N2CCCC2)O3)c1 (stereo not given)	2%	·	-3%	·	·
CC1(C)CC(=O)c2cc(C(=O)NCc3ccco3)c(=O)n(-c3ccc(Cl)cc3)c2C1	-8%	-14%	32µM*	89%	-6%
NC(=O)c1ccsc1NC(=O)COC(=O)COc1ccccc1[N+](=O)[O-]	56µM*	17%	4%	-43%	0%
Cc1cc(C)cc(NC(=O)COC(=O)COc2cccc3c2OC(C)(C)C3)c1	?	-2%	3%	35µM*	0%
CCCOc1ccc(CN(C(=O)Cc2coc3ccc(CC)cc23)C2CCS(=O)(=O)C2)cc1 (stereo not given)	10%	·	-4%	·	·
COc1ccccc1CNC(=O)c1ccc(CS(=O)(=O)c2ccc(C)cc2)o1	3%	-7%	35µM*	-20%	0%
C=CCc1cc(C=C2C(=O)NC(=O)NC2=O)cc(OC)c1OCc1ccc(C(=O)O)cc1	-3%	0%	?	-50%	1%
COC1=C(Nc2ccccc2OC)C(=O)c2ccccc2C1=O	-9%	?	?	-19%	1%
CCCCCCCCCCCCCCCC[N+](C)(C)CC	-11%	5%	5%	172%	?
CC(C)C(NC(=O)/C(=C/c1ccco1)NC(=O)c1ccc(Br)o1)C(=O)O (stereo not given)	4%	34%	35µM*	-15%	2%
Cc1cccc(C2NC(=O)c3c(sc4c3CCN(C)C4)N2)c1O (stereo not given)	-11%	·	?	·	·
Cc1oc(-c2ccc3ccccc3c2)nc1CN(C)C(C)c1ccncn1 (stereo not given)	4%	21%	50µM*	-9%	-1%
COc1cc(N(C)C)ccc1C=c1c2ccccc2n2c1cc(-c1ccccc1)[n+]2C	·	13µM*	·	·	?
SMILES	AmpC detergent	AMA1 RON2 block	Sm TGR block	AmpC no deterg	RE007 growth inh
COc1ccc(CCC(=O)NCc2ccco2)cc1	-14%	10%	56µM*	-36%	37%
N#C/C(=C/c1ccc(N2CCCCC2)cc1)c1cccc(F)c1	?	16µM*	1%	-20%	2%
COc1ccc(NC(=S)NC(=O)c2ccccc2)cn1	-5%	7%	35µM*	-10%	-9%
Cc1ccc(-c2cc(C(F)F)nc(NCC3CCCO3)n2)cc1 (stereo not given)	-8%	32%	-6%	25%	20µM*
CCN(C(=O)Cn1c(=O)n(Cc2ccc3c(c2)OCO3)c(=O)c2ccc(C(=O)NC3CCCCC3)cc21)c1cccc(C)c1	3%	·	12%	·	·
COc1ccc(/C=N/NC(=O)c2ccco2)cc1Cn1nc(C)c([N+](=O)[O-])c1C	6%	6%	3%	-46%	9%
O=C(c1ccco1)N1CCN=C1SCc1ccc(F)cc1	?	25%	5%	8.9µM*	-3%
CC(=O)Nc1ccc(NC(=S)Nc2ccccc2)cc1	?	-8%	-33%	-3%	2%
Cc1ccc(N2C(=O)C3CCCN3C2=S)cc1C (stereo not given)	-10%	-20%	10%	-11%	2%
Cc1ccc2nc(-c3ccc(C)o3)c(Nc3ccc4c(c3)OCCO4)n2c1	-10%	·	?	·	·
COc1cc(NS(=O)(=O)c2ccc(NC(=S)NC(=O)c3ccc(F)c(F)c3)cc2)nc(OC)n1	-3%	130%	22µM*	?	14%
CC[n+]1c(/C=C2\C=C(C)CC(C)C2)sc2ccccc21 (stereo not given)	?	?	40µM*	-5%	-26%
Cc1cn2c(-c3ccc(Cl)cc3)nnc2s1	-12%	-2%	0%	20µM*	-15%
N#CCCS(=O)(=O)c1nnnn1-c1ccccc1	-9%	·	7.1µM*	-20%	·
CCN(C(=O)C1CCC(CNS(=O)(=O)c2cccc3nsnc23)CC1)c1cccc(C)c1 (stereo not given)	0%	·	4%	·	·
O=C(O)/C=C\C(=O)NNC(=O)c1cc(-c2ccccc2)n[nH]1	-6%	29%	22µM*	-46%	21%
CCOc1ccc(N(CC(=O)Nc2cccc(Cl)c2)S(=O)(=O)c2c(C)noc2C)cc1	?	11%	-1%	-27%	-7%
C=CCn1c(O)c(C(CC)=NCCc2ccccc2)c(=O)[nH]c1=O	-7%	30%	89µM*	-19%	19%[3.69 µM]
CC(NC(=O)CCCN1C(=O)CCn2nc(-c3cn(C)c4ccccc34)cc21)c1ccccc1 (stereo not given)	-3%	·	2%	·	·
Cc1ccc(N(Cc2cccs2)C(=O)c2ccccc2Cl)cc1	1%	·	3%	·	·
Cc1ccc(CN(C)C(=O)c2ccc3c(c2)NC(=O)CS3)o1	?	3%	10µM*	-15%	3%
Clc1ccc(-n2ncc3c(NCc4ccco4)ncnc32)cc1	3%	20%	0%	-29%	8%[3.69 µM]
CCOC(=O)c1ccccc1NC(=O)CCc1c(C)nc2ncnn2c1C	17%	·	1%	·	·
O=C(/C(=N\Nc1ccccc1)Sc1nnnn1-c1ccccc1)c1ccccc1	?	-15%	-7%	1.1µM*	10%
